# Screens (PubChem BioAssay)
# ADAM17 inh – ADAM17 inhibitors, primary screen, biochemical, QFRET. recombinant ADAM17, EDANS/DABCYL FRET peptide cleavage. Disintegrin and metalloproteinase domain-containing protein 17 (Homo sapiens), P78536. inhibition, % at 6.95 µM. actives 0.83% (n = 370,000);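 active = inhibition above the mean of compounds lying between control limits plus 3 SD, set per campaign, cut at about 8.5% in these data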;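 also: 0% = DMSO-only wells as the low control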
# V-ATPase pH – regulators of yeast V-ATPase proton pumping, primary screen, pHLuorin cytosolic pH fluorescence; S. cerevisiae; response, % at 10 µM; actives 0.37% (n = 350,000); in the data active = response mostly above about 7.3%, no sharp cut-off; inactive = mostly below about 5.4%; also: actives read high
# KLK7 zymogen act – proKLK7 zymogen activators, primary screen, biochemical, fluorescence intensity | purified proKLK7, EDANS-DABCYL substrate fluorescence; 100% is mature enzyme control, 0% vehicle | activation, % at 7 µM | actives 0.9% (n = 370,000) | AID 652039, 2013;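 active = activation above the mean of all tested compounds plus 3 SD, computed per campaign excluding outliers beyond control limits, cut at about 13% in these data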
# Target sequence (P49862 whole entry, looked up): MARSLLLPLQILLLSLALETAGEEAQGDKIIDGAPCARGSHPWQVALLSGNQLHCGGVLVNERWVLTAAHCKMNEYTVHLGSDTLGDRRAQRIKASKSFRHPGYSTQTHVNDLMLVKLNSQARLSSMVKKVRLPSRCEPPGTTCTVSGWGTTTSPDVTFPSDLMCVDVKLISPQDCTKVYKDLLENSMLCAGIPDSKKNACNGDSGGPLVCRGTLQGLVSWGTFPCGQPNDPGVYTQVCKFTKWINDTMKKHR
# ADAM10 inh – human ADAM10 inhibitors, primary screen, biochemical, QFRET, HTS | Disintegrin and metalloproteinase domain-containing protein 10 (Homo sapiens), O14672 | recombinant ADAM10, EDANS/DABCYL FRET peptide cleavage, 3 h | inhibition, % at 7 µM | actives 0.62% (n = 370,000);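 active = inhibition above a per-campaign cutoff equal to the mean of compounds falling between control-based bounds plus 3 SD, cut at about 20% in these data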;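 also: 0% = DMSO wells while the 100% control is not disclosed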
# ADAM10 confirm – human ADAM10 inhibitors, confirmation, biochemical, QFRET, triplicate; ADAM10 QFRET peptide cleavage, EDANS fluorescence; inhibition, % at 6.95 µM; shares compounds with ADAM10 inh; actives 1% (n = 2,100); AID 743208, 2013;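 active = inhibition above about 20% chosen separately for each screening run, limit read from the data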;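 also: 0% = DMSO wells and 100% = marimastat wells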
# ADAM17 counter – ADAM17 inhibitors, counter-screen for ADAM10 exosite inhibitor project, biochemical, QFRET, high throughput | shares compounds with ADAM10 inh | ADAM17 QFRET peptide cleavage, EDANS fluorescence | inhibition, % at 6.95 µM | actives 0.5% (n = 2,100);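 active = mean triplicate inhibition above the solvent-only control wells' mean plus 3 SD, cut at about 12% in these data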;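 also: 0% = DMSO wells and 100% = marimastat wells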
# An asterisk follows results filed as active; i = inactive; nt = no result given. Rows were chosen to be rich in hits. Some 2.3% of all compounds tested hit in one or more screens of this group.
SMILES,ADAM17 inh,V-ATPase pH,KLK7 zymogen act,ADAM10 inh,ADAM10 confirm,ADAM17 counter
CCOC(=O)c1ccc(N2C(=O)c3n[nH]c(-c4ccco4)c3C2c2cccc([N+](=O)[O-])c2)cc1 (stereo not given),6.9,-0.6,-0.3,32.8*,6.2,1.5
CCN(CC)C(=O)CC[C@H]1CC[C@]2(CCCN(Cc3ccncc3)C2)O1,1.8,nt,0.5,0.6,nt,nt
O=C(NC1CCCCCC1)c1c(O)nc2sccn2c1=O,0.4,5.9,-0.4,-3.1,nt,nt
O=C(CN(CC1CCCO1)C(=O)CNS(=O)(=O)c1ccc(F)cc1)NCCc1ccccc1 (stereo not given),-0.1,-2.0,0.7,-3.7,nt,nt
O=C(CCC(=O)Nc1ccccc1Cl)NNC(=S)Nc1ccccc1C(F)(F)F,6.1,6.9,-0.1,28.3*,6.2,3.2
Cc1cnn(CCC(=O)NNC(=S)Nc2ccc(F)cc2)c1,7.1,-0.8,0.0,20.1*,1.2,1.7
COc1ccc(NC(=O)c2ccc(-c3ccccc3)cc2)cc1NS(=O)(=O)c1ccc(F)cc1,8.0,-0.7,-4.1,24.2*,30.8*,8.6
CCNC(=S)Nc1scc(-c2ccccc2)c1C(=O)OCC,7.0,-2.1,-0.3,26.3*,1.6,0.8
O=C(NCCc1c[nH]c2ccccc12)OCc1cn(-c2ccc(F)cc2F)nn1,1.4,nt,0.8,4.2,nt,nt
Cc1cc(C)c(O)c(-c2cc(C(=O)Nc3ccc(S(=O)(=O)N4CCOCC4)cc3)[nH]n2)c1,7.9,1.6,-0.3,21.1*,5.8,2.0
O=C1[C@H]2[C@@H](c3ccc(F)cc3)N3C(=O)N(c4ccccc4)C(=O)[C@@]3(Cc3ccc(Cl)cc3)[C@H]2C(=O)N1C1CCCCC1,-3.6,-5.4,0.4,6.2,nt,nt
O=C(NNC(=O)c1cc(-c2ccc(Cl)cc2)nc2ccccc12)c1csc(N2CCOCC2)n1,7.0,1.7,-2.4,28.7*,12.2,4.8
O=C(NC(=S)Nc1ccc(S(=O)(=O)Nc2nccs2)cc1)c1ccccc1,-0.1,0.3,-0.1,9.5,nt,nt
FC(F)Sc1ccc(NC(=S)NCC2CCCCC2)cc1,6.8,-2.7,0.3,30.7*,1.7,1.4
C=CCNC(=O)Nc1ccc2c(c1)[C@@]1(CC(=O)N(CC(C)C)C1c1ccccc1)C(=O)N2C (stereo not given in full),-3.4,nt,0.0,-4.8,nt,nt
O=C(CSc1ccc([N+](=O)[O-])cn1)Nc1nccs1,-2.5,-1.0,-0.1,3.7,nt,nt
C/C(=N\N=C(/N)SC1CC(=O)N(c2cccc(Cl)c2)C1=O)c1cccs1 (stereo not given),7.6,-0.4,-0.7,27.3*,5.4,1.9
Cc1ccc(S(=O)(=O)N(CC(=O)N2CCC(C(N)=O)CC2)c2cccc(C(F)(F)F)c2)cc1,-3.9,0.3,0.0,-3.0,nt,nt
O=C(CSc1nnc(Cc2cccs2)n1-c1ccccc1)Nc1ccccc1-c1ccccc1,2.7,nt,0.6,6.5,nt,nt
CCCCSCCCNC(=O)CCCN1C(=O)c2ccccc2Sc2ncccc21,3.7,-2.7,0.4,-1.6,nt,nt
Oc1cccc(/C=N/N(Cc2ccccc2)c2ccccc2)c1,8.6,1.6,-0.4,22.3*,13.2,4.9
CCCCNC(=O)c1cc2c(=O)n3cccc(C)c3nc2n(Cc2ccccc2)c1=N,-371.8,-1.9,-3.9,i,nt,nt
O=c1cc(CN2CCN(Cc3ccccc3)CC2)c2ccc(O)c(O)c2o1,-17.7,-2.9,-0.4,-45.1,nt,nt
O=C(Nc1ccc(F)cc1)Nc1nc2ncccn2c1-c1ccc(F)cc1,-47.5,nt,12.2,-159.1,nt,nt
N#C/C(=N\Nc1cccc(Cl)c1)C(=O)c1ccccc1,8.1,-6.6,-0.5,20.4*,-1.0,-0.8
